Structures are written as SMILES. The panel holds about 83,000 compounds, 20% with a hit somewhere; the sample as a whole holds those more often.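 Note: values are percent growth. 100 is the growth of untreated cells, values between 100 and 0 indicate rising inhibition; between -100 and 0 indicates cell death.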 Values without a mark were called inactive. Calls of active or inactive are those of the source. The calls were made as follows: active = growth percent below 10; inactive = the rest.

For the assay, the system named is MDA-MB-468 breast. As to the kind of experiment: NCI-60 one-dose screen, 48 h (100 = growth as untreated, 0 = no growth, -100 = all killed). To be noted: 10 µM unless noted.
Consider `O=C(CN1CCCCC1)Nc1ccc2oc(=O)ccc2c1`, for which the growth was 107%.

For `Cn1ccnc1C(=O)/C=C/c1ccc(C(=O)Nc2c(F)c(F)c(F)c(F)c2F)cc1`, the growth was -16.7% (active).

For the compound `O=C(c1c[nH]c2ccccc12)c1n[nH]c(=S)n1-c1cccc(Br)c1`, the growth is 98.7%.

As to `Cc1ccc(N=C=C(c2ccccc2)c2ccccc2)cc1`, the growth was 69.1%.

Consider `COc1ccc2c(c1)OC13Oc4cc(OC)ccc4C=C1CCCCC3=C2`, for which the growth was 95.6%.

For `COc1cc([C@@H]2c3cc4c(cc3C(OC3O[C@@H]5COC(C)O[C@H]5[C@H](O)[C@H]3O)C3COC(=O)[C@@H]32)OCO4)cc(OC)c1O` (some centres undefined), the growth was -31% (active).

For the compound `Cc1nc2ccccc2n1CC1C(=O)NC(=O)NC1=O`, the growth was 107%.

On to `C=C(C)[C@@H]1CC[C@]2(CO)CC[C@]3(C)[C@H](CC[C@@H]4[C@@]5(C)C=C(C#N)C(=O)C(C)(C)[C@@H]5CC[C@]43C)[C@@H]12`, for which the growth is 8.08% (active).

Turning to `COc1ccc2c(c1)/C(=C\c1c[nH]c3ccc(OC)cc13)C(=O)N2`, the growth was -22.5% (active).

Consider `O=[N+]([O-])c1c(O)c(Cl)cc(Cl)c1Cl`, for which the growth was 91.2%.

For `O=C1/C(=C\c2ccc(F)cc2)CN(C(=O)c2ccc([N+](=O)[O-])cc2)C/C1=C\c1ccc(F)cc1`, the growth is 0.822% (active).

`Cc1ccc(NCCN(C)CC(C)O)c2c(=O)c3ccccc3sc12` (centres undefined): the growth was 13.5%.

With `CCCC1OC(c2ccc(C(C)C)cc2)OCC1CC` (centres undefined), the growth is 97.6%.

`N=C(N)c1ccc(-c2ccc(-c3ccccc3)s2)cc1F`: the growth is -78.4% (active).

Values taken from PubChem BioAssay (NCI).
